Data taken from paper PMC12670160, “A drug-repurposing screen of FDA- and EMA-approved drugs identifies two NF-κB inhibitors active against eumycetoma” (Journal of Antimicrobial Chemotherapy, 2025).
Counter-ions that a name gives are not always drawn. Like-named read-outs stand apart in the source and are kept apart here. Screen size: about 5,300 compounds; about 130 (2.5%) showed an effect of 50% or more. This excerpt belongs to a sample that is enriched for strong results.

Tested on: M. mycetomatis strain mm55
Details: primary screen, metabolic activity vs growth control, 96 h, 2 µM, inhibitor

Structure (SMILES)	% viability	% viability (Madurella mycetomatis metabolic activity at 2µM (%))
N#Cc1ccc(N2NC3=C(CCc4cc(C(=O)O)ccc43)[C@@H]2C2CCCC2)cc1Cl [ONC0002131, pf03882845]	78.15%	
Nc1ncnc2c1ncn2[C@H]1O[C@@H](C(=O)N2CCN(CC(=O)Nc3cccc4c3CNC4=O)CC2)[C@H](O)[C@@H]1O [ONC0001619, eb47]	55.83%	
O=C(OOC(=O)c1ccccc1)c1ccccc1 [ONC0003111, benzoyl peroxide]	80.87%	
C=C(NNC(=S)NNC(=S)Nc1ccccc1Cl)c1ccccn1 [ONC0001982, n2chlorophenyl22e212pyridinylethylidenehydrazinocarbothioylhydrazinecarbothioamide]	78.69%	
CCOC(=O)c1ccc(N)cc1 [ONC0003279, benzocaine]	69.74%	
C[N+]1(C)CCC(=C(c2ccccc2)c2ccccc2)CC1 [ONC0004508, diphemanil methylsulfate]	48.99%	
COc1ccc([C@]2(O)CC[C@@H](N3CC[C@@H](NC(=O)CNC(=O)c4cccc(C(F)(F)F)c4)C3)CC2)cn1 [ONC0000726, incb 3284]	81.5%	
OC[C@H]1O[C@H](O[C@H]2[C@H](O)[C@@H](O)[C@H](O)O[C@@H]2CO)[C@H](O)[C@@H](O)[C@@H]1O [ONC0000327, dmaltose]	54.64%	
O=C(Nc1cccc(Cl)c1)c1ccccn1 [ONC0004653, vu 0364770]	68.57%	
COc1ccc(C[C@H](C)NC[C@@H](O)c2ccc(O)c(NC=O)c2)cc1 [ONC0001548, formoterol]	81.88%	
C/C(=N\NC(=S)N1CCC1)c1ccccn1 [nsc319726]	6.057%	
O=C(CCCS)NC1CCN(C(=O)COc2ccc(Cl)cc2Cl)CC1 [ONC0005166, krasg12c inhibitor 6]	98.75%	
FCc1ccc(OCCOc2ccc(Cl)cc2Cl)c(Cl)n1 [ONC0000095, cym50260]	81.52%	
NC[C@@H]1O[C@H](O[C@H]2[C@@H](O)[C@H](O[C@@H]3[C@@H](O)[C@H](N)C[C@H](N)[C@H]3O[C@H]3O[C@H](CO)[C@@H](O)[C@H](O)[C@H]3N)O[C@@H]2CO)[C@H](N)[C@@H](O)[C@@H]1O [ONC0005310, paromomycin]	134.8%	
O=C(NCCN1CCC2(CC1)C(=O)NCN2c1cccc(F)c1)c1ccc(F)c(F)c1 [ONC0004390, ml298]	135.4%	
CC(C)c1cc(CNc2nc(Nc3cc(C4CC4)[nH]n3)cc(N3CCN(C)CC3)n2)on1 [ONC0000976, xl228]	85.75%	
[2H]C([2H])([2H])C(=O)Nc1c(I)c(C(=O)O)c(I)c(C(=O)NC)c1I [ONC0002149, iothalamic acidd3]	66.44%	
Cc1oc2nc3c(c(NC(=O)CN4CCCC4=O)c2c1C)CCCC3 [ONC0001218, coluracetam]	81.81%	
C[C@H](O[C@H]1OCCN(Cc2n[nH]c(=O)[nH]2)[C@H]1c1ccc(F)cc1)c1cc(C(F)(F)F)cc(C(F)(F)F)c1 [ONC0004612, aprepitant mk0869]	34.22%	
CNC(=O)ON(C(C)=O)C(=O)NC [ONC0003740, caracemide]	136.5%	

Structure (SMILES)	% viability	% viability (Madurella mycetomatis metabolic activity at 2µM (%))
CCCCCCc1ccc(O)cc1O [ONC0000355, hexylresorcinol]	72.69%	
CCOc1nc2cccc(C(=O)OC(C)OC(=O)OC3CCCCC3)c2n1Cc1ccc(-c2ccccc2-c2nnn[nH]2)cc1 (stereo not drawn) [ONC0004302, candesartan cilextil]	98.1%	
O=c1[nH]c(=O)n([C@H]2C[C@H](O)[C@@H](CO)O2)cc1F [ONC0002845, floxuridine]	24.01%	
CCn1cc(-c2cccc(C(F)(F)F)c2)c2sc(C(=N)NC3CCS(=O)(=O)CC3)cc2c1=O [ONC0001085, ibrd9]	45.4%	
CCCCCCCCc1ccc(CCC(N)(CO)CO)cc1 [ONC0005159, fingolimod fty720 hcl]	130.1%	
CCOC(=O)C1=C[C@]2(CC)CCCN3CCc4c(n1c1ccccc41)[C@@H]32 [ONC0002865, vinpocetine]	109.8%	
CN1C2C[C@H](OC(=O)[C@H](CO)c3ccccc3)C[C@@H]1[C@@H](O)C2 [ONC0003283, anisodamine hydrobromide]	41.57%	
COc1ccc(C2Sc3ccccc3N(CCN(C)C)C(=O)C2OC(C)=O)cc1 (stereo not drawn) [ONC0005348, diltiazem hydrochloride]	61.39%	
COc1cccc2c1C(=O)c1c(O)c3c(c(O)c1C2=O)C[C@@](O)(C(=O)CO)C[C@@H]3O[C@H]1C[C@H](N)[C@@H](O)[C@H](C)O1 [ONC0004636, epirubicin hydrochloride]	92.65%	
CC[C@]12CCCN3CCc4c(n(c5ccccc45)[C@@](O)(C(=O)OC)C1)[C@@H]32 [ONC0003425, vincamine]	89.22%	
NC1=N[C@H]2[C@H](CCCCC(=O)O)SC[C@H]2N1 [ONC0003635, 2iminobiotin]	86.51%	
O=C(O)CN(CCN(CC(=O)O)CC(=O)O)CCN(CC(=O)O)CC(=O)O [ONC0005432, gadopenteticacid]		103.1%
O=CN1CCC(C(=O)NCCN2CCC(=C3c4ccccc4C=Cc4ccccc43)CC2)CC1 [ONC0001856, at1015]	84.57%	
On1ncc(C2CCNCC2)c1-c1cccc(-c2ccccc2)c1 [ONC0002501, php501 trifluoroacetate]	45.31%	
O=C(Oc1cccc2cccnc12)c1ccccc1 [ONC0003987, benzoxiquine]	75.23%	
Nc1nc(=O)n([C@H]2C[C@H](O)[C@@H](CO)O2)cc1F [ONC0004119, 5fluoro2deoxycytidine]	7.324%	
COc1ccc(/C=C/CCCCOc2ccc(C(=O)c3cccc(C(=O)O)c3)cc2CCC(=O)O)cc1 [ONC0003815, ly223982]	21.75%	
CCCC[C@H](C)C[C@H](O)/C=C/[C@H]1[C@H](O)CC(=O)[C@@H]1CCCC/C=C/C(=O)O [ONC0005482, limaprost]	96.34%	
CN(C)[C@@H]1C(=O)C(C(N)=O)C(=O)[C@@]2(O)C(=O)C3C(=O)c4c(O)ccc(Cl)c4[C@@H](O)[C@H]3C[C@@H]12 (stereo partly drawn) [ONC0000432, demeclocycline hydrochloride]	77.24%	
COc1ccc2[nH]c(C(=O)c3ccccc3)cc2c1 [ONC0001898, d64131]	78.99%	

Structure (SMILES)	% viability	% viability (Madurella mycetomatis metabolic activity at 2µM (%))
CC(=O)[C@]1(O)Cc2c(O)c3c(c(O)c2[C@@H](O[C@H]2C[C@H](N)[C@H](O)[C@H](C)O2)C1)C(=O)c1ccccc1C3=O [ONC0004533, idarubicin hcl]	43.23%	
NC(=O)c1cc[n+](CC2=C(C(=O)O)N3C(=O)[C@@H](NC(=O)Cc4cccs4)[C@H]3SC2)cc1 [ONC0005624, cefalonium]	95.75%	
O=[N+]([O-])c1ccccc1S(=O)(=O)NC[C@H]1CC[C@H](CNCC2CCc3ccccc3C2)CC1 (stereo partly drawn) [ONC0000121, ntncb]	80.22%	
Nc1nccc(/C=C/c2ccccc2)n1 [ONC0001621, tcn238]	73.65%	
CC(C)[C@H](N)C(=O)OCCOCn1cnc2c(=O)[nH]c(N)nc21 [ONC0004144, valacyclovir hydrochloride]	101.2%	
CN1c2c(nc(N)[nH]c2=O)NC[C@@H]1CNc1ccc(C(=O)N[C@@H](CCC(=O)O)C(=O)O)cc1 [ONC0002220, levomefolate calcium]	182.5%	
CO[C@@H](C(=O)N1Cc2n[nH]c(NC(=O)c3ccc(N4CCN(C)CC4)cc3)c2C1)c1ccccc1 [ONC0004749, danusertib pha739358]	112.5%	
COc1cccc(/C=N/C=N/c2cccc(OC)c2)c1 [ONC0002505, dmeob]	75.27%	
C[C@@H](O[C@H]1OCCN(Cc2nc(O)n(P(=O)(O)O)n2)[C@H]1c1ccc(F)cc1)c1cc(C(F)(F)F)cc(C(F)(F)F)c1 [ONC0004322, fosaprepitant dimeglumine salt]	108.4%	
CCCC[C@H](NC(C)=O)C(=O)N[C@H]1CC(=O)NCCCC[C@@H](C(=O)O)NC(=O)[C@H](Cc2c[nH]c3ccccc23)NC(=O)[C@H](CCCN=C(N)N)NC(=O)[C@@H](Cc2ccccc2)NC(=O)[C@H](Cc2cnc[nH]2)NC1=O [ONC0002156, bremelanotide acetate]	73.73%	
CC[C@@]1(C2O[C@@H](C3O[C@@](O)(CO)[C@H](C)C[C@@H]3C)C[C@@H]2C)CC[C@H]([C@]2(C)CC[C@]3(C[C@H](O)[C@@H](C)[C@@H]([C@@H](C)[C@@H](OC)[C@H](C)C(=O)O)O3)O2)O1 (stereo partly drawn) [ONC0004087, monensin sodium]	133.1%	
O=C(CCCN1CCC2(CC1)C(=O)NCN2c1ccccc1)c1ccc(F)cc1 [ONC0000014, spiperone]	87.63%	
Nc1ncn([C@H]2C[C@H](O)[C@@H](CO)O2)c(=O)n1 [ONC0003115, decitabine]	79.17%	
CCS(=O)(=O)N(C)[C@@H]1c2cc(C#N)ccc2OC(C)(C)[C@H]1O.CCS(=O)(=O)N(C)[C@H]1c2cc(C#N)ccc2OC(C)(C)[C@@H]1O [ONC0001571, chromanol]	78.85%	
C=C1NCC[C@@H](C(=O)O)N1 [ONC0005375, ectoinezwitterion]	125.4%	
CN(C)c1ccc(C(=C2C=CC(=[N+](C)C)C=C2)c2ccc(N(C)C)cc2)cc1 [ONC0000415, gentian violet]	35.99%	
CC(=O)OCC(=O)[C@@]12OC(C)(C)O[C@@H]1CC1C3C[C@H](F)C4=CC(=O)C=C[C@]4(C)[C@@]3(F)[C@@H](O)C[C@@]12C (stereo partly drawn) [ONC0000518, fluocinonide]	69.32%	
C1CCC(/N=C(\NC23CC4CC(CC(C4)C2)C3)N2CCOCC2)CC1 [ONC0002564, pnu37883]	92.95%	
C[C@H]1COC2=C1C(=O)C(=O)c1c2ccc2c1CCCC2(C)C [ONC0001081, cryptotanshinone]	49.66%	
CCN(CC)C(=O)Nc1ccc(OCC(O)CNC(C)(C)C)c(C(C)=O)c1 (stereo not drawn) [ONC0002160, celiprolol]	87.56%	
